From PubChem BioAssay come the findings set out here.

Experiment [1] addresses Albumin (Bos taurus) (UniProt P02769). Description: bovine serum albumin binders on microarray, profiling panel, artefact control for SMM control protein annotation, biochemical, small-molecule microarray, Alexa647 label, 635/667 nm fluorescence (AID 1118).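 Also: score merges 667 nm emission intensity and signal-to-noise per printed compound spot.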 The following applies: BSA-A647 binding, fluorescence 635 nm, higher = more signal.
Experiment [2] in a line: small-molecule microarray binders of probe aXIP, primary screen, biochemical, NeuroSMM set, 635/667 nm fluorescence (AID 1119).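 Also: probe is the protein aXip251-270 applied at 1 µg/mL to compound-printed slides; binding of probe to printed compounds measured as 667 nm fluorescence plus signal to noise.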 The conditions noted are these: higher = more signal, called active from +8 up or from −8 down.
The nature of experiment [3]: small-molecule binders of probe aNOTCH3, primary screen, biochemical, small-molecule microarray, 635/667 nm fluorescence (AID 1120).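 Also: probe is a biotin-tagged antibody raised against NOTCH3 rather than NOTCH3 protein; score merges spot fluorescence near 667 nm with spot signal to noise.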 The following applies: higher = more signal.
Experiment [4] is described as follows: small-molecule binders of probe aNOTCH2, primary screen, biochemical, small-molecule microarray, 635/667 nm fluorescence (AID 1121).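 Also: score merges feature fluorescence read at 667 nm with its signal to noise.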 The following applies: higher = more signal.
Experiment [5] deals with Carbonic anhydrase 2 (Homo sapiens) (UniProt P00918). Description: CAII small-molecule binders, profiling panel, biochemical, small-molecule microarray, Alexa647-labelled CAII (AID 1122). The following applies: CAII-A647 binding fluorescence, higher = more signal.
Experiment [6] in a line: COS7 lysate on small-molecule microarray, probe aHis, 635 nm (AID 1123).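 Also: z-score combines 667nm fluorescence intensity with signal-to-noise per printed compound spot.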 The following applies: COS7 cell lysate, fluorescence, higher = more signal.
Experiment [7] in a line: compound binding in COS7 lysate, probe aLAP1, primary screen, cell lysate, small-molecule microarray (AID 1124).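 Also: lysate comes from COS7 cells expressing LAP1 and is applied at 0.3 µg/mL; score merges spot fluorescence near 667 nm with signal-to-noise over triplicate slides.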 The conditions noted are these: probe aLAP1, fluorescence, higher = more signal.
The subject of experiment [8] is Sam68 (KHDRBS1). The experiment is described as follows: Sam68 small-molecule binders, primary screen, biochemical, small-molecule microarray, 635 nm fluorescence (AID 1125).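 Also: score merges 667 nm channel intensity with signal to noise over triplicate slides.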 The following applies: small-molecule microarray binding, higher = more signal.
For experiment [9], the system named is Chordin-like protein 2 (CHRDL2). The experiment is described as follows: CHRDL2 small-molecule binders, primary screen, biochemical, small-molecule microarray, 635 nm fluorescence (AID 1126).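 Also: printed compound slides probed with Chrdl2 protein at 4 µg/mL for 1 h at 4 C; score merges 667 nm emission intensity with signal to noise over three replicate slides.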 The following applies: small-molecule microarray binding, fluorescence 635 nm; higher = more signal.
Experiment [10] has as its target Concanavalin-A (Canavalia ensiformis) (UniProt P02866). The experiment is described as follows: ConA small-molecule binders, primary screen, artefact control for SMM control protein annotation, biochemical, small-molecule microarray, Alexa647 label, 635 nm (AID 1127).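 Also: z combines 667 nm emission intensity with signal-to-noise across three replicate slides.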 The following applies: ConA-A647 binding fluorescence, higher = more signal.
The nature of experiment [11]: anti-His antibody binders, primary screen, artefact control for SMM control protein annotation, biochemical, small-molecule microarray, 635 nm fluorescence (AID 1128).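 Also: score merges feature fluorescence with signal-to-noise for each printed compound spot.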 The conditions noted are these: anti-His Alexa647 antibody binding, higher = more signal.
In experiment [12] the test system is Human papillomavirus type 1a E7 protein (residues 1-88). The experiment is described as follows: HPV1a E7 small-molecule binders, primary screen, biochemical, small-molecule microarray, residues 1-88, 635 nm (AID 1129). The following applies: small-molecule microarray binding, fluorescence 635 nm; higher = more signal.
The target of experiment [13] is Focal adhesion kinase 1 (Homo sapiens) (UniProt Q05397). The experiment is described as follows: small-molecule microarray binders of FAK, primary screen, biochemical, 635/667 nm fluorescence, BSA, DTT (AID 1130).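 Also: composite of spot emission at 667 nm and signal to noise over triplicate slides.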 The following applies: PTK2 binding, 635 nm fluorescence, higher = more signal.
Sequence of Focal adhesion kinase 1 (Homo sapiens) (Q05397 whole entry, looked up): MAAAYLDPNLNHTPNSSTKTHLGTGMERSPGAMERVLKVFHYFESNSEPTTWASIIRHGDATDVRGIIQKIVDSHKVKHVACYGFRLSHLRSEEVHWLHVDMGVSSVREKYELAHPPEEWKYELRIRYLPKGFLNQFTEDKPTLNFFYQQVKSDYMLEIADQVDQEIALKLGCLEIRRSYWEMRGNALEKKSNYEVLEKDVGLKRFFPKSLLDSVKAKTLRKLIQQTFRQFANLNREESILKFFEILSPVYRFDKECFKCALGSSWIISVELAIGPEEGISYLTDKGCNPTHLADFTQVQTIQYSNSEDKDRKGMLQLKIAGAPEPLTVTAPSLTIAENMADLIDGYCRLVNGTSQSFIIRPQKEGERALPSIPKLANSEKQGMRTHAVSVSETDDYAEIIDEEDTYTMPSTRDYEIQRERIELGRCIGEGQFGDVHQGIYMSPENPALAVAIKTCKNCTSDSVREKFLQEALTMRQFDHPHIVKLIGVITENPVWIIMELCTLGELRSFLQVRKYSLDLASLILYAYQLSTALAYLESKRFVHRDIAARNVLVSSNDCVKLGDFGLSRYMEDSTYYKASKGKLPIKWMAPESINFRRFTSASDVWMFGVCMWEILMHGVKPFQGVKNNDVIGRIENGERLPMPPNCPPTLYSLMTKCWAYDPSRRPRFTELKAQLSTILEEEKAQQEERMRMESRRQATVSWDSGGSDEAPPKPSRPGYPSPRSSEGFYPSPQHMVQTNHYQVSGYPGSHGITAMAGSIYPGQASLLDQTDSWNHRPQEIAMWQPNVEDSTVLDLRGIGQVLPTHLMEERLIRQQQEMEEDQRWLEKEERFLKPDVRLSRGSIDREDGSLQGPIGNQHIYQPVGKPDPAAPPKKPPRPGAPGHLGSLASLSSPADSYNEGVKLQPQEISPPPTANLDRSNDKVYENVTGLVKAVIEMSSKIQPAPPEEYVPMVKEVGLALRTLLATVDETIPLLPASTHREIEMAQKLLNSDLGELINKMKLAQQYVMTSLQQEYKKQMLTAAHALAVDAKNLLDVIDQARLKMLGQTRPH
Experiment [14] concerns Fibrinogen (Alexa647-labelled). The experiment is described as follows: fibrinogen binders on compound microarrays, profiling panel, artefact control for SMM control-protein annotation, biochemical, small-molecule microarray, 635/667 nm fluorescence (AID 1131).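 Also: z-score merges 667 nm fluorescence with per-spot signal-to-noise over triplicate slides.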 The following applies: fibrinogen-A647 binding fluorescence, higher = more signal.
Experiment [15] concerns the target Follistatin (Homo sapiens) (UniProt P19883). Description: follistatin binders on small-molecule microarrays, primary screen, biochemical, small-molecule microarray, 635/667 nm fluorescence (AID 1132). The conditions noted are these: FST binding, 635 nm fluorescence, higher = more signal.
For experiment [16], the target named is Fibroblast growth factor 2 (Homo sapiens) (UniProt P09038). Description: FGF2 binders on small-molecule microarrays, primary screen, biochemical, small-molecule microarray, 635/667 nm fluorescence (AID 1133). The following applies: small-molecule microarray binding, FGF2, fluorescence 635/667; higher = more signal.
Sequence of Fibroblast growth factor 2 (Homo sapiens) (P09038 whole entry, looked up): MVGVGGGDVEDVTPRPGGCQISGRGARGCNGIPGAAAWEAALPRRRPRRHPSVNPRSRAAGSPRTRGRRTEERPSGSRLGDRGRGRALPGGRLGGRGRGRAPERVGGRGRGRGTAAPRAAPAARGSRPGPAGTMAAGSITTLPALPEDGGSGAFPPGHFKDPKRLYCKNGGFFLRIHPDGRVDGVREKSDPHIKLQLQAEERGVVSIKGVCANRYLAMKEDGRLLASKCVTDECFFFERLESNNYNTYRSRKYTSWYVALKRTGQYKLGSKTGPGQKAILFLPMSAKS
Experiment [17] is described as follows: mitochondrial membrane potential change in A549 cells, profiling panel, cell-based, JC-1 fluorescence, basal, 24 h, 100 nL (AID 1138).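 Also: A549 lung adenocarcinoma cells under basal conditions with no added stimulus; test concentration not given here.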 The conditions noted are these: higher = more signal.
Experiment [18] deals with Lefty1. The experiment is described as follows: Lefty1 binders on small-molecule microarrays, primary screen, biochemical, small-molecule microarray, 635/667 nm fluorescence (AID 1139). The following applies: small-molecule microarray binding, fluorescence 635/667; higher = more signal.
The test system of experiment [19] is wheat germ agglutinin (Triticum aestivum), Alexa647-labelled. The experiment is described as follows: wheat germ agglutinin binders on compound microarrays, profiling panel, artefact control for SMM control-protein annotation, biochemical, small-molecule microarray, 635/667 nm fluorescence (AID 1140).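 Also: score merges 667 nm feature emission with signal to noise over triplicate slides.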 The following applies: WGA-A647 binding, 635 nm fluorescence, higher = more signal.

The target in experiment [20] is Luciferin 4-monooxygenase (Photinus pyralis) (UniProt P08659). Description: firefly luciferase enzyme inhibitors, primary screen, biochemical, luminescence, purified enzyme, 2006 set (AID 1141).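 Also: cell-free assay with purified firefly luciferase at 100 ng per well in PBS; test concentration not given here.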 The following applies: SteadyGlo luminescence, 30 min, higher = more signal, called active from +8 up or from −8 down.
Sequence of Luciferin 4-monooxygenase (Photinus pyralis) (P08659 whole entry, looked up): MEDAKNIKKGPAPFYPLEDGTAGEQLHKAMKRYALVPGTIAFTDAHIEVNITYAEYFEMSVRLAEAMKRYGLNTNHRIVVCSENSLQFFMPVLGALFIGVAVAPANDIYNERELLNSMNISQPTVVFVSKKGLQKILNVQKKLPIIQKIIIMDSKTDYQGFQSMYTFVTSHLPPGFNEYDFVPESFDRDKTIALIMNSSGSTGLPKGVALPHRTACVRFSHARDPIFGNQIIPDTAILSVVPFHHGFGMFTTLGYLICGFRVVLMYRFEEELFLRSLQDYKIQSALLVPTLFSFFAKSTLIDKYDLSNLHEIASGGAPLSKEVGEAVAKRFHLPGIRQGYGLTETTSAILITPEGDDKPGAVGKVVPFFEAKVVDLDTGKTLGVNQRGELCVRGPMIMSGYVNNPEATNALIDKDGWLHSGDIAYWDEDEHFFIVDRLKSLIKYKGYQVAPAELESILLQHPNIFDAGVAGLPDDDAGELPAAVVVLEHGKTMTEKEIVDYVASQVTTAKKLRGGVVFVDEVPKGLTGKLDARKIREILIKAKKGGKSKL

Calls of active or inactive are those of the source.

Sequence of Albumin (Bos taurus) (P02769 whole entry, looked up): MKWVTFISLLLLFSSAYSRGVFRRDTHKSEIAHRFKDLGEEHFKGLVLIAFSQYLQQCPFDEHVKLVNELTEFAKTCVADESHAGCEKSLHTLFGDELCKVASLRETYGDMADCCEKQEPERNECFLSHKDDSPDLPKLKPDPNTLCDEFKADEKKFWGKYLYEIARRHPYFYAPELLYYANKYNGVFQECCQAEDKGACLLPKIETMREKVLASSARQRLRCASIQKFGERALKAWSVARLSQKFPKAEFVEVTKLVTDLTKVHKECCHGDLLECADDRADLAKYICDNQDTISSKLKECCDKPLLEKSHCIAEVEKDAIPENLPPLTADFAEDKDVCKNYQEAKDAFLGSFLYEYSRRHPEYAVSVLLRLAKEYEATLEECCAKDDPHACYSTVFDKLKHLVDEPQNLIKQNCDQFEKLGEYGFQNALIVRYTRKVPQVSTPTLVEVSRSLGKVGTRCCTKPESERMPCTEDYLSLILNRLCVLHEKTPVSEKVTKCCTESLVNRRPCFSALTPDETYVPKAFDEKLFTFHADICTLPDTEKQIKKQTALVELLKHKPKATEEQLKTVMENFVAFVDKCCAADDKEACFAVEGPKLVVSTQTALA
Sequence of Follistatin (Homo sapiens) (P19883 whole entry, looked up): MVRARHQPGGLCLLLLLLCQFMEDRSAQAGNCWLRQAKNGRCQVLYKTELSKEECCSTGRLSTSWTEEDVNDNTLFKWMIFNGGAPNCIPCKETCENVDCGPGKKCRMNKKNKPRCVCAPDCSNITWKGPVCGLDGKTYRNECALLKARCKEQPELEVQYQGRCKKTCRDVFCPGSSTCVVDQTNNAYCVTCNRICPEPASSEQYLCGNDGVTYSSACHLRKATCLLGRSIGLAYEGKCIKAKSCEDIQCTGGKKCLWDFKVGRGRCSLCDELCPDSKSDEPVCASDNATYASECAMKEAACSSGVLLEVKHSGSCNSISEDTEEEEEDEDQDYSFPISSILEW
Sequence of Concanavalin-A (Canavalia ensiformis) (P02866 whole entry, looked up): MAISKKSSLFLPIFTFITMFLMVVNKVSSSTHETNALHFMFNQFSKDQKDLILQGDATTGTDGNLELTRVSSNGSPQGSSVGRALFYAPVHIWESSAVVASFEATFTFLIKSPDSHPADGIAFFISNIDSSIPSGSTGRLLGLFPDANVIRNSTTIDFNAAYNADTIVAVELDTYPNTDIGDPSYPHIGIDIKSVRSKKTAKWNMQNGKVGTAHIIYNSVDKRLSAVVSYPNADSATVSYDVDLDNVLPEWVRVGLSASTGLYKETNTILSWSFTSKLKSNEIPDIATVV

As for `O=C1O[C@@H](c2ccccc2)[C@@H](c2ccccc2)N2[C@@H](c3ccc(OCCO)cc3)[C@]3(C(=O)Nc4ccccc43)[C@@H](C(=O)Nc3nc4ccccc4s3)[C@H]12`, the composite z-score was 0.915 in experiment [1]; 0.372 in experiment [3]; -0.0028 in experiment [4]; 0.593 in [5]; 2.45 in [6]; 0.262 in experiment [7]. The composite z-score in experiment [8] worked out at 1.3; in experiment [9], 0.477; in experiment [10], 1.11; in [11], 2.11; in [12], 1.26; in [13] it was 0.645. The composite z-score in experiment [14] was 1; in experiment [15], 1.21; in experiment [16], 0.79; in [18], 1.28; in [19], 0.958. In addition, the composite Z-score in experiment [2] was 0.755 (inactive). For the same compound, the z-score was -2.13 in experiment [17] and -9.09 (active) in experiment [20].
As to `CC(C)C(=C=CC[C@@H](O)c1ccccc1OCCO)C[C@@H](O)c1ccccn1`, the composite z-score was 0.0682 in [1]; -0.0847 in experiment [3]; -0.111 in experiment [4]; 0.738 in [5]; 0.287 in [6]; -0.0744 in experiment [7]. In addition, the composite z-score in experiment [8] is 0.95; in experiment [9] it was -0.0374; in experiment [10], 0.451; in [11], -0.131; in [12] it was 0.647; in [13], 1.02. The composite z-score is 0.694 in experiment [14]; 0.6 in experiment [15]; 0.566 in experiment [16]; 0.811 in experiment [18]; 0.21 in experiment [19]. Further, the composite Z-score in [2] was -0.776 (inactive). Besides, the values for the z-score in experiment [17] and in [20] were 1.43 and -0.623 (inactive), respectively.
Turning to `O=C1c2ccccc2[C@@]2(Cc3ccccc3N(Cc3ccccc3)C2=O)[C@H](c2ccc(CO)cc2)N1C1CCCCC1`, the composite z-score in [1] is -0.841; in experiment [3], -0.141; in [4], -0.14; in experiment [5] it was 0.416; in experiment [6], 1.03; in experiment [7], 0.432. For the same compound, the composite z-score came out at 0.689 in experiment [8]; 0.685 in [9]; 1.01 in experiment [10]; 0.386 in experiment [11]; 0.174 in experiment [12]; 0.117 in experiment [13]. Besides, the composite z-score is -0.0673 in experiment [14]; 1.02 in experiment [15]; 0.736 in [16]; 0.483 in experiment [18]; 0.0291 in experiment [19]. The composite Z-score in experiment [2] was 0.0066 (inactive). The z-score in experiment [17] is -0.191; in experiment [20] it was 0.378 (inactive).
For `CC1CC/C=C\[C@H]2OC34C=CCN(Cc5ccccc5)C(=O)[C@H]3N(CCCCCO)C(=O)[C@@H]4C2C(=O)O1` (stereo not given in full), the composite z-score in [1] is 0.363; in experiment [3], -0.213; in experiment [4], -0.19; in [5], 0.871; in experiment [6], -0.351; in experiment [7], 1.4. Also, the composite z-score in experiment [8] was -0.883; in experiment [9], -0.0737; in experiment [10], -0.811; in [11], 0.15; in experiment [12] it was -0.825; in experiment [13], 1.19. The composite z-score in [14] was -0.985; in [15], -0.599; in experiment [16], -0.754; in [18] it was -0.812; in experiment [19], -0.494. The composite Z-score in [2] was 0.815 (inactive). Besides, the z-score is 1.37 in experiment [17] and -0.763 (inactive) in experiment [20].
As to `[N-]=[N+]=NCc1ccccc1[C@@H]1OC(c2ccc(OCCCO)cc2)=N[C@]1(Cc1ccccc1N=[N+]=[N-])C(=O)NCc1ccccc1`, the composite z-score amounted to 0.753 in experiment [1]; 0.111 in experiment [3]; 0.0427 in experiment [4]; 0.42 in [5]; 1.25 in experiment [6]; 0.272 in [7]. The composite z-score in experiment [8] was 1.26; in experiment [9], 0.16; in experiment [10], 0.815; in [11], 0.512; in experiment [12], 1.17; in experiment [13], 0.562. Moreover, the composite z-score in experiment [14] stood at 0.198; in experiment [15], 1.28; in experiment [16], 0.578; in experiment [18], 0.621; in [19] it was 0.421. Further, the composite Z-score in [2] is -0.0079 (inactive). For the same compound, the z-score in [17] is 0.249; in experiment [20], -5.2 (inactive).
